Reference: PubChem BioAssay AID1159580 (chemical genetic matrix, 2015)
The campaign covered roughly 5,500 compounds. About 2,000 (36%) were called active. Not shown: some 18% with an inconclusive outcome. The list shows a part of the results. Unmarked numbers belong to inactive results. Rule as the data show it: active = normalized growth mostly below about 0.91 (no sharp cut-off); inconclusive = no clear call, values can overlap the other calls; inactive = mostly above about 0.92.

Experiment: chemical genetic growth profiling, strain panel (AID 1159580);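 also: tested at 20 µM; growth read once vehicle control cultures reached saturation at 30 °C; 1 = growth at the plate median or of vehicle wells; lower values mean less growth of the strain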
Conditions: growth OD

Cc1cc2c3c(c1)c(O)cc(=O)n3CCC2
normalized growth (S. cerevisiae deletion strains, locus YAL013W, strain DEP1, hits give low values): 0.967 | normalized growth (S. cerevisiae deletion strains, locus YBR229C, strain ROT2, hits give low values): 0.989 | normalized growth (S. cerevisiae deletion strains, locus YDL101C, strain DUN1, hits give low values): 0.981 | normalized growth (S. cerevisiae deletion strains, locus YDL134C, strain PPH21, hits give low values): 0.968 | normalized growth (S. cerevisiae deletion strains, locus YDR150W, strain NUM1, hits give low values): 1 | normalized growth (S. cerevisiae deletion strains, locus YEL061C, strain CIN8, hits give low values): 1.01 | normalized growth (S. cerevisiae deletion strains, locus YGR078C, strain PAC10, hits give low values): 0.991 | normalized growth (S. cerevisiae deletion strains, locus YGR229C, strain SMI1, hits give low values): 0.974 | normalized growth (S. cerevisiae deletion strains, locus YHR030C, strain SLT2, hits give low values): 0.518 (active) | normalized growth (S. cerevisiae deletion strains, locus YHR087W, strain rtc3, hits give low values): 0.991 | normalized growth (S. cerevisiae deletion strains, locus YJL187C, strain SWE1, hits give low values): 0.984 | normalized growth (S. cerevisiae deletion strains, locus YJR043C, strain POL32, hits give low values): 0.984 | normalized growth (S. cerevisiae deletion strains, locus YJR075W, strain HOC1, hits give low values): 1 | normalized growth (S. cerevisiae deletion strains, locus YKL190W, strain CNB1, hits give low values): 0.988 | normalized growth (S. cerevisiae deletion strains, locus YLR039C, strain RIC1, hits give low values): 0.544 (active) | normalized growth (S. cerevisiae deletion strains, locus YLR058C, strain SHM2 (second series), hits give low values): 0.995 | normalized growth (S. cerevisiae deletion strains, locus YLR085C, strain ARP6, hits give low values): 0.968 | normalized growth (S. cerevisiae deletion strains, locus YLR262C, strain YPT6, hits give low values): 0.549 (active) | normalized growth (S. cerevisiae deletion strains, locus YML094W, strain GIM5, hits give low values): 1.02 | normalized growth (S. cerevisiae deletion strains, locus YMR219W, strain ESC1, hits give low values): 0.969 | normalized growth (S. cerevisiae deletion strains, locus YMR263W, strain SAP30, hits give low values): 0.968 | normalized growth (S. cerevisiae deletion strains, locus YNL128W, strain TEP1, hits give low values): 0.989 | normalized growth (S. cerevisiae deletion strains, locus YNL153C, strain GIM3, hits give low values): 0.971 | normalized growth (S. cerevisiae deletion strains, locus YNL298W, strain CLA4 (second series), hits give low values): 1.01 | normalized growth (S. cerevisiae deletion strains, locus YNL322C, strain KRE1, hits give low values): 0.993 | normalized growth (S. cerevisiae deletion strains, locus YNR030W, strain Alg12, hits give low values): 0.989 | normalized growth (S. cerevisiae deletion strains, locus YOL006C, strain TOP1, hits give low values): 1.03 | normalized growth (S. cerevisiae deletion strains, locus YPL055C, strain LGE1, hits give low values): 0.88 | normalized growth (S. cerevisiae deletion strains, locus YPL241C, strain CIN2, hits give low values): 0.96 | normalized growth (S. cerevisiae deletion strains, locus YPR135W, strain CTF4, hits give low values): 0.918 | normalized growth (S. cerevisiae strains, strain wild type, hits give low values): 0.967
